# For part of these data: Measured potencies and affinities stand elsewhere. The source made the active and inactive calls.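 The calls were made as follows, unless noted: active = earlier screen potentiator hit that boosts the TRPC4 ion channel at some dose, with a dose response; inactive = no potentiation, no dose response, or not a prior hit.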
# Columns and labels:
# [1] = system: TRPC4 beta (transient receptor potential cation channel C4), mouse; test: TRPC4 cation channel opening, retest – cell-based, Fluo4 calcium, HEK293 TRPC4beta/mu-opioid, duplicates, 10 µM, confirmation (AID 2426;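 active = fluorescence ratio normalized to control raised more than 50% in primary screen plus both repeat runs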;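 as to activation: percent rise of integrated ratio over buffer wells lacking compound which define 0%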); settings: Fluo4 calcium fluorescence, at 10 µM; active compounds read high
# [2] = system: transient receptor potential cation channel C4 beta (TRPC4), mouse; test: TRPC4 cation channel opening, second retest – cell-based, second round, Fluo4, HEK293 TRPC4beta/mu-opioid, 1 µM, confirmation (AID 2461;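 active = primary screen active and over 50% activation in each of two duplicate runs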); settings: Fluo4 calcium fluorescence, at 1 µM; active compounds read high
# [3] = system: TRPC4 (transient receptor potential cation channel C4 beta), mouse; test: potentiation of DAMGO EC20 TRPC4 response – cell-based, second round, Fluo-4, HEK293 TRPC4beta/mu-opioid, 1 µM, confirmation (AID 2554;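 active = primary screen hit whose fluorescence ratio, in both repeats, exceeds the weak agonist control mean by 3 SD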); settings: DAMGO EC20, Fluo-4 calcium flux, at 1 µM; active compounds read high
# [4] = system: TRPC4 beta (transient receptor potential cation channel C4), mouse; test: potentiation of DAMGO EC20 TRPC4 response – cell-based, Fluo-4, HEK293 TRPC4beta/mu-opioid, confirmation (AID 2555;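 active = primary screen hit whose calcium fluorescence ratio, in both repeats, exceeds the weak agonist control mean by 3 SD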); settings: DAMGO EC20, Fluo-4 calcium flux, at 10 µM; active compounds read high
# [5] = biological target: Short transient receptor potential channel 4 (Mus musculus) (UniProt Q9QUQ5); test: blockers of DAMGO-evoked TRPC4 calcium flux – cell-based, Fluo4, HEK293 TRPC4beta/mu-opioid, confirmation (AID 2636;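 active = calcium signal cut by more than 3 SD below the full-agonist control yet still positive, in both repeats and the earlier primary screen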); settings: at 10 µM; active compounds read high
# [6] = biological target: Short transient receptor potential channel 4 (Mus musculus) (UniProt Q9QUQ5); test: blockers of DAMGO-evoked TRPC4 calcium flux – cell-based, second round, Fluo4, HEK293 TRPC4beta/mu-opioid, 1 µM, confirmation (AID 2637;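 active = calcium signal ratio cut to more than 3 SD under the fully stimulated control mean yet still positive, in both repeats and the primary screen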;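 as to inhibition: percent of integrated ratio relative to wells lacking test compound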); settings: at 1 µM; active compounds read high
# [7] = biological target: Short transient receptor potential channel 4 (Mus musculus) (UniProt Q9QUQ5); test: calcium entry via TRPC4 opening agents – cell-based, HEK293 TRPC4/mu-opioid, Fluo-4 calcium, dose response (AID 434937;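 active = primary screen activator hit with a dose response curve and TRPC4 channel activation at any tested dose; inactive = no activation, no dose response, or not a primary hit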)
# [8] = biological target: Short transient receptor potential channel 4 (Mus musculus) (UniProt Q9QUQ5); test: potentiation of DAMGO-evoked TRPC4 calcium signal – cell-based, HEK293 TRPC4/mu-opioid, Fluo-4 calcium, EC20 DAMGO, dose response (AID 434941);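 also: calcium entry triggered by an EC20 dose of DAMGO at the co-expressed mu-opioid receptor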
# [9] = biological target: Short transient receptor potential channel 4 (Mus musculus) (UniProt Q9QUQ5); test: block of DAMGO-driven TRPC4 calcium entry – cell-based, HEK293 TRPC4/mu-opioid, Fluo-4 calcium, dose response (AID 434942;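 active = primary screen inhibitor hit that blocks the TRPC4 channel at some tested dose, yielding a dose curve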)
# [10] = biological target: Short transient receptor potential channel 6 (Mus musculus) (UniProt Q61143); test: TRPC6 blockade by TRPC4 inhibitor hits – cell-based, HEK293, membrane potential dye, duplicate, selectivity assay for TRPC4 inhibitor project, confirmation (AID 434948;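 active = active in primary screen and both duplicates, each dropping signal beyond three positive-control SD with fluorescence still positive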); settings: HEK293 TRPC6, membrane potential dye fluorescence, at 10 µM, stimulated with maximal-effect acetylcholine; active compounds read high
# [11] = biological target: Short transient receptor potential channel 6 (Mus musculus) (UniProt Q61143); test: TRPC6 opening by TRPC4 activator hits – cell-based, HEK293, membrane potential dye, duplicate, selectivity assay for TRPC4 activator project, confirmation (AID 434950;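 active = membrane potential signal rise above negative control mean plus 3 SD in both duplicates, also active in the earlier TRPC4 screen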); settings: HEK293 TRPC6, membrane potential fluorescence, at 10 µM; activation: active compounds read high; outcome: activation
# [12] = biological target: Short transient receptor potential channel 6 (Mus musculus) (UniProt Q61143); test: positive modulators of mouse TRPC6 channel – HEK293 cells, membrane potential dye, duplicate, selectivity assay for TRPC4 potentiator project, confirmation (AID 434952;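 active = compound raising the membrane signal above positive-control mean plus 3 SD in both repeats, and a primary screen hit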); settings: HEK293 TRPC6, membrane potential dye fluorescence, at 10 µM, maximal acetylcholine added after compound; active compounds read high
# [13] = biological target: Short transient receptor potential channel 4 (Mus musculus) (UniProt Q9QUQ5); test: calcium flux activators in TRPC4/5HT1a cells, counter-screen for TRPC4 activator project, cell-based, second counter screen, HEK293 TRPC4/5HT1a, Fluo-4 (AID 434977;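 active = calcium signal rise above buffer-control mean plus 5 SD in both duplicates, and also a hit in the primary screen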); settings: Fluo-4 calcium flux, at 10 µM; active compounds read high
# [14] = serotonin-gated TRPC4 signal block – cell-based, second counter screen, HEK293 TRPC4/5HT1a, Fluo-4, counter-screen for TRPC4 inhibitor project, confirmation (AID 434978;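 active = primary screen active whose calcium signal fell more than 3 SD beyond the full-serotonin control mean in both duplicate plates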;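 as to outcome: serotonin given first at submaximal then at maximal dose after compound preincubation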); settings: Fluo-4 calcium flux, at 10 µM, serotonin added to trigger calcium flux; active compounds read high
# [15] = system: TRPC4 (mouse), co-expressed with 5HT1a in HEK293; test: enhancement of serotonin-evoked TRPC4 response – cell-based, second counter screen, HEK293 TRPC4/5HT1a, Fluo-4, counter-screen for TRPC4 potentiator project, confirmation (AID 434979;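 active = signal rise over 3 SD above mean of control wells given weak agonist, in both repeats and first screen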); settings: Fluo-4 calcium flux, at 10 µM, serotonin added at its EC20 dose; active compounds read high
# [16] = nonspecific calcium rise without TRPC4 – cell-based, HEK293 mu-opioid receptor line, counter-screen for TRPC4 activator project, confirmation (AID 449723;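 active = hit in primary screen, with calcium signal over 5 SD above buffer well mean in both duplicates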;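 also: counter screen cells carry the mu-opioid receptor alone and lack TRPC4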); settings: HEK293 mu-opioid cells, Fluo-4 calcium fluorescence, at 10 µM; active compounds read high
# [17] = nonspecific potentiation of DAMGO calcium response – cell-based, HEK293 mu-opioid receptor line, counter-screen for TRPC4 allosteric potentiator project, confirmation (AID 449724;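 active = calcium signal rise more than 3 SD above the low-dose agonist control mean, in both duplicate plates and the primary screen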); settings: HEK293 mu-opioid receptor cells, Fluo-4 calcium flux, at 10 µM, compound added before EC20 DAMGO stimulus; active compounds read high
# Sequence of Short transient receptor potential channel 4 (Mus musculus) (Q9QUQ5 whole entry, looked up): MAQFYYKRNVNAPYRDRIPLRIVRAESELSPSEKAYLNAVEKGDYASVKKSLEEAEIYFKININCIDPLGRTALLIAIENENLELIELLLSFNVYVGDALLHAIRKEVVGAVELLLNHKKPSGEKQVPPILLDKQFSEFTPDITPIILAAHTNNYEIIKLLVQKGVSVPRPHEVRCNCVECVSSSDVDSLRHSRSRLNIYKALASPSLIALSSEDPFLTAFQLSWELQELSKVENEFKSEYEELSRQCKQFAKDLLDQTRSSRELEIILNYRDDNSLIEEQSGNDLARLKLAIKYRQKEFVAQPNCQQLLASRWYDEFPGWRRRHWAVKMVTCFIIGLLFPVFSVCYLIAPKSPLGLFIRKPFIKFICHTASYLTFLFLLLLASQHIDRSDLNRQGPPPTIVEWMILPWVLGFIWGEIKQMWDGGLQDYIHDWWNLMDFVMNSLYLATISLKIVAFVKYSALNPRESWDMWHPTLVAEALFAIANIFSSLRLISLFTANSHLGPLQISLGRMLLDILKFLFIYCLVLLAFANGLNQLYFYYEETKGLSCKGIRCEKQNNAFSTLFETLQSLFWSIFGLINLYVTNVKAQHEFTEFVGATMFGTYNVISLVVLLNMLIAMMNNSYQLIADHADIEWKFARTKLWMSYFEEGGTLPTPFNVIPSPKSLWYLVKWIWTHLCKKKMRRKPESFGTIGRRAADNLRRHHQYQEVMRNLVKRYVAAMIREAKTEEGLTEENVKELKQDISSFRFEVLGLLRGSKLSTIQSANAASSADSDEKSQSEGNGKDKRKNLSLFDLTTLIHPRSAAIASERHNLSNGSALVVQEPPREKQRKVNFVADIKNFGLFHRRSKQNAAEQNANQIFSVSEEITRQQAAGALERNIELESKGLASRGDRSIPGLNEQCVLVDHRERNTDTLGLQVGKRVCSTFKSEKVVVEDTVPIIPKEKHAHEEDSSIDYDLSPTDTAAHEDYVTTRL
# Sequence of Short transient receptor potential channel 6 (Mus musculus) (Q61143 whole entry, looked up): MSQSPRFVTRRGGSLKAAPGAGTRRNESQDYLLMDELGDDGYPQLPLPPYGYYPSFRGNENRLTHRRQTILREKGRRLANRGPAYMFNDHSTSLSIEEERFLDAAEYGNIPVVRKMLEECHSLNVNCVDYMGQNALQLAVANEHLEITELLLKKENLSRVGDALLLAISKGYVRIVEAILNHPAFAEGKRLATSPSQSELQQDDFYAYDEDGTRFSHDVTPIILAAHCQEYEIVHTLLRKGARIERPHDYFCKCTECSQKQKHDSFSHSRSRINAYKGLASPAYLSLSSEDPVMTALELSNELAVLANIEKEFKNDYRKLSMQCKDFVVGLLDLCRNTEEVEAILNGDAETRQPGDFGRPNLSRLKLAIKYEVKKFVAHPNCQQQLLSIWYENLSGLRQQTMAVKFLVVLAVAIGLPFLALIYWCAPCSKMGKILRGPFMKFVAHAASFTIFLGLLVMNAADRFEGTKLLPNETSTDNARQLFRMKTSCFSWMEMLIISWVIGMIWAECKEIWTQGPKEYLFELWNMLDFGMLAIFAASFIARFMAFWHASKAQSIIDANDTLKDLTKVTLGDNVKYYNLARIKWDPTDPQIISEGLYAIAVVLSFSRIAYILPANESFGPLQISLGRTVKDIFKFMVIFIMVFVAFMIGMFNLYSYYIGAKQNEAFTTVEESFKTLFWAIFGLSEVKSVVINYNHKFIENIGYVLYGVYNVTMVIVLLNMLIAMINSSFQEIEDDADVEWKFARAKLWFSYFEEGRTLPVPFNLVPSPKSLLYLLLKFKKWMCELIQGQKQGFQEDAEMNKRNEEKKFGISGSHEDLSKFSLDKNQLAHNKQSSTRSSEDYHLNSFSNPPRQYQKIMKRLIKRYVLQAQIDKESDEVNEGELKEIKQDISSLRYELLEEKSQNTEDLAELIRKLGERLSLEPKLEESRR
smiles,measurement,setting,value
CC(=O)OCC1O[C@@H](O[C@@H]2C[C@H]3C(C)(C)[C@H](OC(C)=O)CC[C@]3(C)[C@H]3CC[C@]45C[C@]4(CC[C@H]5[C@@H](C)C[C@@H](O)[C@H](O)C(C)(C)O)[C@@]32C)[C@H](O)[C@@H](O)[C@@H]1O (stereo not given in full),activation,[1],173% (active)
same,outcome,[2],inactive
same,outcome,[3],inactive
same,outcome,[4],inactive
same,outcome,[5],inactive
same,outcome,[6],inactive
same,outcome,[7],inactive
same,outcome,[8],inactive
same,outcome,[9],inactive
same,outcome,[10],inactive
same,outcome,[11],inactive
same,outcome,[12],inactive
same,outcome,[13],inactive
same,outcome,[14],inactive
same,outcome,[15],inactive
same,activation,[16],28.8% (active)
same,outcome,[17],inactive
CCOP(=O)(OCC)c1nc(-c2ccc(Cl)cc2Cl)oc1N1CCCCC1,outcome,[1],inactive
same,outcome,[2],inactive
same,outcome,[3],inactive
same,outcome,[4],inactive
same,outcome,[5],inactive
same,outcome,[6],inactive
same,outcome,[7],inactive
same,outcome,[8],inactive
same,outcome,[9],inactive
same,outcome,[10],inactive
same,outcome,[11],inactive
same,outcome,[12],inactive
same,outcome,[13],inactive
same,outcome,[14],inactive
same,potentiation,[15],54.2% (active)
same,outcome,[16],inactive
same,outcome,[17],inactive
CC(NC(=O)c1ccccc1NC(=O)CN1CCc2ccccc2C1)c1ccccc1 (stereo not given),outcome,[1],inactive
same,outcome,[2],inactive
same,outcome,[3],inactive
same,outcome,[4],inactive
same,outcome,[5],inactive
same,outcome,[6],inactive
same,outcome,[7],inactive
same,outcome,[8],inactive
same,outcome,[9],inactive
same,outcome,[10],inactive
same,outcome,[11],inactive
same,outcome,[12],inactive
same,outcome,[13],inactive
same,outcome,[14],inactive
same,potentiation,[15],20.3% (active)
same,outcome,[16],inactive
same,outcome,[17],inactive
CCOC(=O)c1c(-c2ccc(OC)cc2)oc2ccc(O)cc12,outcome,[1],inactive
same,outcome,[2],inactive
same,outcome,[3],inactive
same,outcome,[4],inactive
same,outcome,[5],inactive
same,outcome,[6],inactive
same,outcome,[7],inactive
same,outcome,[8],inactive
same,outcome,[9],inactive
same,outcome,[10],inactive
same,outcome,[11],inactive
same,outcome,[12],inactive
same,outcome,[13],inactive
same,outcome,[14],inactive
same,outcome,[15],inactive
same,outcome,[16],inactive
same,outcome,[17],inactive
COc1ccc(CCNCC(O)COc2ccc(OC)cc2C(C)(C)C)cc1 (stereo not given),outcome,[1],inactive
same,outcome,[2],inactive
same,outcome,[3],inactive
same,outcome,[4],inactive
same,outcome,[5],inactive
same,outcome,[6],inactive
same,outcome,[7],inactive
same,outcome,[8],inactive
same,outcome,[9],inactive
same,outcome,[10],inactive
same,outcome,[11],inactive
same,outcome,[12],inactive
same,outcome,[13],inactive
same,outcome,[14],inactive
same,outcome,[15],inactive
same,outcome,[16],inactive
same,outcome,[17],inactive
C/C(=C\c1cccc(Cl)c1Cl)C(=O)c1c(C)cc(C)[nH]c1=O,outcome,[1],inactive
same,outcome,[2],inactive
same,outcome,[3],inactive
same,outcome,[4],inactive
same,outcome,[5],inactive
same,outcome,[6],inactive
same,outcome,[7],inactive
same,outcome,[8],inactive
same,outcome,[9],inactive
same,outcome,[10],inactive
same,outcome,[11],inactive
same,outcome,[12],inactive
same,outcome,[13],inactive
same,outcome,[14],inactive
same,potentiation,[15],16.5% (active)
same,outcome,[16],inactive
same,outcome,[17],inactive
CCOc1ccc(-n2cnnn2)cc1S(=O)(=O)NCc1ccccc1,outcome,[1],inactive
same,outcome,[2],inactive
same,outcome,[3],inactive
same,outcome,[4],inactive
same,outcome,[5],inactive
same,outcome,[6],inactive
same,outcome,[7],inactive
same,outcome,[8],inactive
same,outcome,[9],inactive
same,outcome,[10],inactive
same,outcome,[11],inactive
same,outcome,[12],inactive
same,outcome,[13],inactive
same,outcome,[14],inactive
same,outcome,[15],inactive
same,outcome,[16],inactive
same,outcome,[17],inactive
CCCCCc1ccc(OCCCC[n+]2ccccc2)c(CCCCC)c1,outcome,[1],inactive
same,outcome,[2],inactive
same,outcome,[3],inactive
same,outcome,[4],inactive
same,outcome,[5],inactive
same,outcome,[6],inactive
same,outcome,[7],inactive
same,outcome,[8],inactive
same,outcome,[9],inactive
same,outcome,[10],inactive
same,outcome,[11],inactive
same,outcome,[12],inactive
same,outcome,[13],inactive
same,outcome,[14],inactive
same,outcome,[15],inactive
same,outcome,[16],inactive
same,outcome,[17],inactive
CC(=O)C1=C(O)C(=O)N(Cc2ccco2)C1c1ccc2c(c1)OCO2 (stereo not given),outcome,[1],inactive
same,outcome,[2],inactive
same,outcome,[3],inactive
same,outcome,[4],inactive
same,inhibition,[5],94% (active)
same,inhibition,[6],47% (active)
same,outcome,[7],inactive
same,outcome,[8],inactive
same,outcome,[9],inactive
same,outcome,[10],inactive
same,outcome,[11],inactive
same,outcome,[12],inactive
same,outcome,[13],inactive
same,outcome,[14],inactive
same,outcome,[15],inactive
same,outcome,[16],inactive
same,outcome,[17],inactive
CCOC(=O)Cc1csc(NC(=O)NC2(C(F)(F)F)Oc3cc(Cl)c(Cl)cc3O2)n1,outcome,[1],inactive
same,outcome,[2],inactive
same,outcome,[3],inactive
same,outcome,[4],inactive
same,inhibition,[5],47% (active)
same,inhibition,[6],41% (active)
same,outcome,[7],inactive
same,outcome,[8],inactive
same,outcome,[9],inactive
same,outcome,[10],inactive
same,outcome,[11],inactive
same,outcome,[12],inactive
same,outcome,[13],inactive
same,inhibition,[14],39.5% (active)
same,outcome,[15],inactive
same,outcome,[16],inactive
same,outcome,[17],inactive
CCOC(=O)c1c(C)n(-c2ccc(C)cc2)c2ccc(OCC(O)CNCC3CCCO3)cc12 (stereo not given),outcome,[1],inactive
same,outcome,[2],inactive
same,outcome,[3],inactive
same,outcome,[4],inactive
same,outcome,[5],inactive
same,outcome,[6],inactive
same,outcome,[7],inactive
same,outcome,[8],inactive
same,outcome,[9],inactive
same,outcome,[10],inactive
same,outcome,[11],inactive
same,outcome,[12],inactive
same,outcome,[13],inactive
same,outcome,[14],inactive
same,potentiation,[15],24.6% (active)
same,outcome,[16],inactive
same,outcome,[17],inactive
CCc1cc(=O)oc2c(CNCc3ccccc3F)c(O)c(Cl)cc12,outcome,[1],inactive
same,outcome,[2],inactive
same,outcome,[3],inactive
same,outcome,[4],inactive
same,outcome,[5],inactive
same,outcome,[6],inactive
same,outcome,[7],inactive
same,outcome,[8],inactive
same,outcome,[9],inactive
same,outcome,[10],inactive
same,outcome,[11],inactive
same,outcome,[12],inactive
same,outcome,[13],inactive
same,outcome,[14],inactive
same,outcome,[15],inactive
same,outcome,[16],inactive
same,outcome,[17],inactive
Cc1ccc(NS(=O)(=O)c2cc(N)ccc2Cl)c(C)c1,outcome,[1],inactive
same,outcome,[2],inactive
same,outcome,[3],inactive
same,outcome,[4],inactive
same,outcome,[5],inactive
same,outcome,[6],inactive
same,outcome,[7],inactive
same,outcome,[8],inactive
same,outcome,[9],inactive
same,outcome,[10],inactive
same,outcome,[11],inactive
same,outcome,[12],inactive
same,outcome,[13],inactive
same,outcome,[14],inactive
same,outcome,[15],inactive
same,outcome,[16],inactive
same,outcome,[17],inactive
CC(C)c1cccc(OCCCCN(C)C)c1,outcome,[1],inactive
same,outcome,[2],inactive
same,potentiation,[3],9% (active)
same,potentiation,[4],20% (active)
same,outcome,[5],inactive
same,outcome,[6],inactive
same,outcome,[7],inactive
same,outcome,[8],inactive
same,outcome,[9],inactive
same,outcome,[10],inactive
same,outcome,[11],inactive
same,outcome,[12],inactive
same,outcome,[13],inactive
same,outcome,[14],inactive
same,potentiation,[15],16.2% (active)
same,outcome,[16],inactive
same,outcome,[17],inactive
Cc1ccc(-n2c(SCc3cc(=O)n4ccsc4n3)nnc2-c2cccnc2)c(C)c1,outcome,[1],inactive
same,outcome,[2],inactive
same,outcome,[3],inactive
same,outcome,[4],inactive
same,outcome,[5],inactive
same,outcome,[6],inactive
same,outcome,[7],inactive
same,outcome,[8],inactive
same,outcome,[9],inactive
same,outcome,[10],inactive
same,outcome,[11],inactive
same,outcome,[12],inactive
same,outcome,[13],inactive
same,outcome,[14],inactive
same,outcome,[15],inactive
same,outcome,[16],inactive
same,outcome,[17],inactive

# Reference: PubChem BioAssay
